# Whole data set: some 33,000 sequences, median “E-score (-0.5 to 0.5)” near -0.056, cut for the highest 2% near 0.38. For the sample, the highest values were picked, then their nearest neighbours and some sequences at random.
# Target: Stb4 (UniProt P50104)
# Assay: PBM E-score (8-mer binding enrichment) (E-score (-0.5 to 0.5)); higher = stronger / more preferred TF binding
# Settings: protein concentration: 200 nM; construct: GST-DNA-binding domain
# Outline: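 Detection of bound protein used fluorescent anti-GST, with scans normalised by masliner. The proteins were GST-tagged yeast transcription factors applied at about 100-200 nM to universal all-10-mer Agilent arrays made double-stranded by primer extension. Each ungapped eight-base word, pooled with its reverse complement, was scored with an E-score from the Universal PBM Analysis Suite.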
# Chain of UniProt P50104 (P50104 whole entry): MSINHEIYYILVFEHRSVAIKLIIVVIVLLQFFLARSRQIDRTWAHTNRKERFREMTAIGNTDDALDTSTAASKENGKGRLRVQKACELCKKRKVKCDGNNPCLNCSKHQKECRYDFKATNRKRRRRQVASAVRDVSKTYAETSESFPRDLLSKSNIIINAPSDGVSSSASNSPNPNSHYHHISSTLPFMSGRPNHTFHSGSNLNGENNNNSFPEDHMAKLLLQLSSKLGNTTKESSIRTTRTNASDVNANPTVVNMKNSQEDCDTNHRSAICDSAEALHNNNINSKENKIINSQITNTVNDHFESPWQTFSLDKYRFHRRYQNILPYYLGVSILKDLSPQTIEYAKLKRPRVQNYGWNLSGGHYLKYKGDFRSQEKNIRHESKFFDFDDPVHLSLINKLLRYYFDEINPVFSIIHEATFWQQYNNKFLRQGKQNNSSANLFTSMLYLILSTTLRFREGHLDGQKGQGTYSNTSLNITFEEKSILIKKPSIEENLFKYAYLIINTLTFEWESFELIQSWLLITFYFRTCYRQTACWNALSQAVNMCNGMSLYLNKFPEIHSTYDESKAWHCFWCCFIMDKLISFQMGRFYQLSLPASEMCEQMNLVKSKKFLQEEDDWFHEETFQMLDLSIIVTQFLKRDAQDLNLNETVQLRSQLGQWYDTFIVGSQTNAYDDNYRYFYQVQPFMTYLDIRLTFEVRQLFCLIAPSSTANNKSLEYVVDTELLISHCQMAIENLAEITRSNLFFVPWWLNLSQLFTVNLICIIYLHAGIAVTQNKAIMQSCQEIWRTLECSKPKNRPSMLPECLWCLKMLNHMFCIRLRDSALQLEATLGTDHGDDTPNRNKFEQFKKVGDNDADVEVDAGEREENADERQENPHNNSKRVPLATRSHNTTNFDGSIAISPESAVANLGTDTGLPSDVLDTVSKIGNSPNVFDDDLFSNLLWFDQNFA
row,Sequence,PBM E-score
1,AGTTCGGA,0.442
2,ATCCGAAC,0.475
3,CCGGGAAA,0.33
4,ATCCTCGG,0.417
5,CGTCCGAA,0.336
6,AGTTCGTG,-0.157
7,ATACCCGG,0.391
8,ATTTCGCG,0.0954
9,AATGACGC,-0.238
10,ACCATAGC,-0.123
11,AATCTACA,-0.0631
12,CGATCAAA,0.0532
13,CGAACCGA,0.397
14,ACCGAGGC,0.302
15,CGGATACA,0.433
16,ACCGGAAC,0.419
17,AATGTTTG,-0.0254
18,CGGGTATC,0.404
19,CCAGCGCC,-0.0109
20,GACTAGCA,-0.114
21,GCTCAACC,-0.206
22,AGGATAAA,-0.0635
23,TATGCCCA,-0.104
24,CGTTACTA,-0.124

row,Sequence,PBM E-score
1,GCGGAACA,0.335
2,TCATCGGA,0.403
3,ATCGGGAC,0.284
4,ACGAATTC,-0.192
5,CACGAAAA,-0.0798
6,AGATTCCG,0.389
7,ACTCGGGA,0.44
8,TGACTCAA,-0.149
9,CTCGGAGC,0.395
10,GAGCCGTA,0.191
11,CGCTTCCG,0.402
12,GCTCATCC,0.127
13,ACCGAACA,0.313
14,AGTTCCAA,0.012
15,GACGGAAC,0.317
16,AATCTCGA,-0.0861
17,AACCGATA,0.227
18,ATGTTCCC,0.153
19,CGTCCCGA,0.402
20,CTACTGAC,-0.0845
21,CGGATAAA,0.465
22,TCCCGACA,0.355
23,GCCGAAAC,0.397
24,TACTCGGA,0.409

row,Sequence,PBM E-score
1,AAAGAAAC,0.0504
2,CTGCCATC,-0.0272
3,ACACGAGA,-0.19
4,CTAGGAAC,-0.00703
5,GTCCGATA,0.22
6,ATCGGCCG,0.305
7,AACCGAAA,0.372
8,ACGAGCAC,-0.133
9,GAGAAATA,0.0451
10,TCCGAGAA,0.455
11,GACGAGCC,-0.0685
12,CGGATGTA,0.443
13,ATCCGATG,0.437
14,TCCGAAGA,0.458
15,GAAGCCGA,0.401
16,CGCAGGAA,-0.0189
17,GATGCGAC,0.0109
18,AGGAAGCC,0.0867
19,AGTCGGAG,0.226
20,ACCATATA,-0.114
21,GTCAGACA,-0.0277
22,CCGCTCGA,0.11
23,GTCGGCAA,0.368
24,AAATCCGA,0.396

row,Sequence,PBM E-score
1,AACACCCG,0.4
2,ACTAGAAC,0.0472
3,AAGCCAAG,-0.0879
4,AGCCCGTC,-0.0989
5,CAGCCGGG,0.237
6,CGTATTGA,-0.271
7,AGACTGGC,-0.17
8,CCGGAAAC,0.394
9,AAGCCTAC,-0.253
10,GCCGAGAA,0.406
11,ACCTCGAG,-0.0838
12,CCATTGGA,-0.213
13,AGGCCCGA,0.233
14,GACCGCGA,0.0256
15,TATAGACA,-0.192
16,CGCGGAAG,0.357
17,GGGGTTTA,-0.0416
18,GCCGGAGC,0.283
19,CATCGCCA,-0.0625
20,AAATCCGG,0.332
21,TGGCCGAA,0.251
22,ATGGATAC,0.0478
23,ATTACCCG,0.416
24,AGGAACGA,0.0238

row,Sequence,PBM E-score
1,AATCCGGT,0.246
2,ATTGCCGC,0.121
3,ACGGAAAA,0.325
4,AGGTCGCC,0.00267
5,ACAGATTG,-0.0283
6,TTCGAGAA,-0.207
7,ACGTTCAG,-0.252
8,AGACCGTG,-0.0481
9,AAGGCTAC,-0.0344
10,AGCCGATC,0.313
11,GGAGTATA,0.235
12,GCCGAAGA,0.362
13,GTCCGGAA,0.373
14,GAACCACC,0.218
15,CCACTGGG,-0.231
16,CCACCTAC,-0.246
17,TGACGGAA,0.312
18,AGTCTCGG,0.39
19,CTATTCCC,0.0798
20,CCCGACGA,0.34
21,CCGAGTAC,0.383
22,GACCCGAC,0.384
23,ATCGGTTA,0.368
24,TATCAAGA,-0.216

row,Sequence,PBM E-score
1,CCTCCACC,-0.0886
2,GAAGTAGA,-0.0217
3,ATTAACCG,0.413
4,ATGCGAGG,-0.224
5,ACGAGCTA,-0.221
6,AGCGGAAA,0.333
7,AACTCGGG,0.383
8,ACGGCAGA,0.156
9,AATTAAAT,-0.0575
10,GGTTCGAA,-0.0143
11,TAAATGGA,-0.104
12,CTCGGAAC,0.485
13,GGCAAGTA,0.0793
14,TGAGAGCA,-0.178
15,AAAGGGGA,-0.22
16,CTCAGTGC,-0.109
17,TATCCAAA,-0.184
18,CAGCCGCG,0.151
19,CGGTAAAA,0.346
20,AACCCGGA,0.375
21,TAAGTTGA,-0.103
22,AGTCACTG,-0.274
23,AGCCGGCA,0.316
24,GCGGGAAA,0.306

row,Sequence,PBM E-score
1,CTCCGTGC,0.217
2,GGACTTCA,-0.0404
3,GGAAGTGA,0.245
4,AAGGATAC,-0.152
5,GGGTCCGA,0.344
6,GTATCGGA,0.39
7,GCCGGGAC,0.28
8,ATTAGGCA,-0.144
9,AAACAGTT,-0.0803
10,CTGAGATC,-0.0537
11,TCGGAAGA,0.455
12,CCGGTAAA,0.312
13,TACTCGAA,-0.25
14,CCGGGATC,0.384
15,GCGATTGA,-0.113
16,ACGAGAGC,-0.151
17,ACCCCGAT,0.266
18,ATCCGGCC,0.394
19,TCGGGACA,0.408
20,AGGATGTC,-0.0723
21,GCGCAAAC,-0.0362
22,CTTCCGCC,0.297
23,GTACTGAC,-0.0527
24,ACATATAA,-0.0928

row,Sequence,PBM E-score
1,CCATCCGA,0.453
2,ACTTTCGC,-0.239
3,GAGATCTA,-0.103
4,GCACGGCA,0.109
5,ATCTCGAG,-0.0973
6,AGGAATTA,0.0103
7,GACCCGGA,0.323
8,GAGAAGAA,0.0753
9,AACCATGT,0.0503
10,ATCTTAAG,-0.187
11,CTCATCTA,-0.116
12,GCACGGGA,0.305
13,CCCTAAGG,-0.232
14,CACGGATA,0.385
15,CTACGAGC,-0.133
16,CCGAATAC,0.425
17,CTACAGTA,-0.139
18,ACTCGAGG,-0.152
19,CGGTAGAG,0.112
20,TTCCGAAA,0.468
21,ACCCGGGC,0.326
22,CGCCGAGC,0.39
23,AGTTTCGC,0.0157
24,CTTTGAGC,-0.151

row,Sequence,PBM E-score
1,ACGAAACC,-0.0179
2,ACTTCGGG,0.407
3,CACGCTCG,0.119
4,ACTATCCT,-0.0638
5,CCGGTCAC,0.108
6,CGACCCGA,0.4
7,GCGAGTGA,-0.0567
8,TAGTCGCA,-0.0285
9,ATATCCTC,-0.03
10,ACGAGCGG,0.0575
11,GTGCGGAA,0.289
12,CGGAACCA,0.41
13,TGACGAAA,-0.207
14,GAGGAGGA,-0.152
15,GATCGGCA,0.349
16,TAGTTTGA,-0.121
17,ACCGGAGC,0.244
18,CTCTCGCA,-0.148
19,CACTCGTC,0.0228
20,AAGCCTAA,-0.0457
21,GTTCCAAA,-0.0427
22,CCGGAAGC,0.395
23,AGACACTA,0.00615
24,CCCGAACA,0.393

row,Sequence,PBM E-score
1,CGGATCCG,0.462
2,CCGGCCCA,0.17
3,ACCACCAA,0.031
4,TACCCGTA,0.31
5,ACCCGAAG,0.424
6,ACGGAAGG,0.313
7,CAGGGCAC,-0.15
8,TCTTCGCA,-0.0992
9,AGGGAAGA,-0.277
10,ACGATCCG,0.399
11,CGGAAAAG,0.373
12,AAGCCATG,-0.117
13,CGAGTCTC,0.0605
14,ATCTCGAA,-0.0183
15,AATCAATA,-0.0212
16,GCGATCTA,-0.0238
17,AGGATACG,-0.23
18,ATCTCGCA,-0.035
19,AACCGGAG,0.23

# Source: the supplement of paper PMC3334620
